Measured values: PubChem BioAssay (NCI)
The panel holds about 83,000 compounds, 20% with a hit somewhere; the sample as a whole holds those more often.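 How to read the values: 0–100, growth inhibition (40 = 60% inhibited); 0, no net growth; -100 to 0, cell death (-40 = 40% of starting cells died; -100 = all dead).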 A number with no mark means an inactive call. The source made the active and inactive calls. The calls were made as follows: active = growth percent below 10; inactive = the rest.

Key:
Assay in all cases: NCI-60 one-dose screen, 48 h (100 = growth as untreated, 0 = no growth, -100 = all killed)
Details in all cases: 10 µM unless noted
[1] = tested on: HCT-15 colon
[2] = tested on: HT29 colon
[3] = tested on: SNB-75 CNS
[4] = tested on: SNB-19 CNS
[5] = tested on: U251 CNS
[6] = tested on: PC-3 prostate
[7] = tested on: SK-MEL-5 melanoma
[8] = tested on: UACC-62 melanoma
[9] = tested on: LOX IMVI melanoma
[10] = tested on: SK-MEL-28 melanoma

Compound	growth [1]	growth [2]	growth [3]	growth [4]	growth [5]	growth [6]	growth [7]	growth [8]	growth [9]	growth [10]
O=C1/C(=C/c2cccc([N+](=O)[O-])c2)COc2ccc(O)cc21	-9.57% (active)	3.32% (active)	79.4%	72.2%	2.17% (active)	42.9%	89.1%	59.4%	-80.6% (active)	82.7%
CC1(C)CC2=C3C=C[C@@H]4[C@@]5(C)CC[C@H](O)C(C)(C)[C@@H]5CC[C@@]4(C)[C@]3(C)CC[C@@]2(C(=O)O)CC1=O	28%	35.7%	16.8%	68.9%	32.3%	45%	25.3%	53.6%	46.9%	30.9%
Cc1nc2sc(C(=O)Nc3ccc(Cl)cc3)c(N)c2cc1C(O)c1ccccc1 (stereo not given)	28.9%	25%	26.5%	41.2%	32.8%	21.9%	30.4%	17.7%	33.4%	57.5%
COc1ccc2c(O)c(/C=C3\N=Nc4ccccc43)oc2c1C[C@H]1CCNC[C@H]1F	33.6%	19.3%	61.4%	67.7%	65.4%	40.8%	48.3%	41.2%	35%	68.3%
Cc1cccc(NC(=O)CSc2nc3ccc([N+](=O)[O-])cc3[nH]2)c1	75.1%	90.4%	70%	80.3%	74.5%	75.1%	52%	42.6%	81.4%	80.7%
COc1ccc(/C=C/C(=O)c2cc3c(N)c(C(=O)Nc4ccccc4C)sc3nc2C)cc1	15.2%	-27.6% (active)	-0.543% (active)	6.45% (active)	9.39% (active)	25%	17.7%	16.9%	18.7%	51.3%
CCOC(=O)c1c2c(n3c1NCC3)-c1ccccc1C2=O	99.3%	98.1%	83.5%	99.3%	101%	91.1%	93.3%	98.6%	97.9%	103%
NNC(=S)N/N=C/c1ccccn1	26.7%	36%	59.6%	48.3%	28.4%	32.9%	30.2%	20.7%	13.2%	56.3%
Cn1cc(/C=C2/C(=O)Nc3ccccc32)c2ccccc21	72.9%	95.4%	99.3%	102%	78.3%	90.2%	79.2%	107%	92.1%	101%
Cc1ccc(-c2csc(NC(=O)N3CCN(c4cc5c(cc4F)c(=O)c(C(=O)O)cn5C4CC4)CC3)n2)cc1	9.36% (active)	4.65% (active)	31.5%	26.9%	15.4%	7.37% (active)	-75.2% (active)	3.86% (active)	2.73% (active)	35%
COc1cccc(C(=O)OCC(O)C(=O)NC23CC4CC(CC(C4)C2)C3)c1 (stereo not given)	96.9%	101%	95.2%	97.2%	94.1%	93.3%	99.2%	93.4%	95.4%	104%
CCCCCSB(SCCCCC)c1ccccc1	96.8%	96.4%	78.7%	96.6%	99.7%	97.2%	105%	105%	96.8%	110%
COc1ccc(/C(C)=C(\c2ccc(Cl)cc2)c2ccc(OCCN3CCCC3)cc2)cc1	7.96% (active)	-18.1% (active)	91.4%	52.1%	19.4%	32.7%	-63.2% (active)	-0.373% (active)	-46.5% (active)	-16.8% (active)
CC(/C=C1\SC(=S)N(CC(=O)NC(Cc2c[nH]c3ccccc23)C(=O)O)C1=O)=C\c1ccccc1 (stereo not given)	103%	110%	87.2%	98.8%	105%	97.6%	96.4%	88.3%	92.9%	105%
COc1ccc2nc3cc(Cl)ccc3c(NCCN)c2c1	-37.7% (active)	-42.5% (active)	91.6%	7.75% (active)	-81.4% (active)	6.63% (active)	79.6%	-71.2% (active)	-86.4% (active)	-65.8% (active)
Nc1ccc([N+](=O)[O-])cc1N=C/C=C/c1ccccc1	42.9%	28.6%	86.6%	72.2%	56.9%	72.4%	56.5%	63.2%	49%	94.8%
Fc1ccc2c(c1)c(-c1nc(-c3c[nH]c4ncccc34)cs1)cn2CCCN1CCOCC1	24.5%	12.9%	41.2%	62.7%	30.4%	31.9%	43.7%	69.5%	33.1%	75.4%
Cn1cc(-c2nonc2-c2c[nH]c3ccc(F)cc23)c2cc(Br)ccc21	30.4%	20.9%	45.5%	58%	41.4%	44.2%	76.6%	52.9%	9.44% (active)	73.2%
COc1cc(C(=O)C(=O)c2cc(OC)c(O)c(OC)c2)cc(OC)c1O	103%	103%	91.6%	99.8%	98.4%	112%	104%	89.8%	97%	107%
O=P(O)(O)OCC1OC(n2cnc3c(NCc4ccccc4)ncnc32)C(O)C1O (stereo not given)	9.47% (active)	23.3%	49.9%	40.8%	47.3%	19.2%	84.1%	38.4%	-8.76% (active)	127%
CCCCCCCCn1ccc2cc(NC(=O)Cn3cc(CN4CCCCCC4)nn3)ccc21	-65.9% (active)	-48.3% (active)	87.5%	14.4%	-43.6% (active)	40%	0.757% (active)	-70.9% (active)	-90.8% (active)	-86.1% (active)
CCN1C(=O)N(CC)C2C1NN=C1SCC(=O)N12 (stereo not given)	82%	59.5%	85.8%	97%	107%	94%	101%	85.8%	107%	96.6%
O=C(Nc1ccc(F)cc1)Nc1ccccc1CNc1nc(Nc2ccc(OCCN3CCCC3)cc2)ncc1Cl	38.8%	6.13% (active)	-15.7% (active)	45.8%	20.6%	61.7%	44.9%	95.2%	-57.6% (active)	-13.3% (active)
CC1(C)CC[C@]2(C(=O)N3CCOCC3)CC[C@]3(C)C(=CC[C@@H]4[C@@]5(C)C/C(=C/c6ccncc6)C(=O)C(C)(C)[C@@H]5CC[C@]43C)[C@@H]2C1	7.19% (active)	5.31% (active)	43%	47.5%	18.4%	10.9%	-63.5% (active)	2.88% (active)	-84% (active)	-14.4% (active)
COc1cccc(/C=C/C(=O)c2cc3c(N)c(C(=O)Nc4cccc(Cl)c4C)sc3nc2C)c1	-57.4% (active)	-80.7% (active)	-1.75% (active)	-35.7% (active)	-78.4% (active)	13.9%	-31.3% (active)	1.73% (active)	-64.2% (active)	16.3%
CC/C=C\C/C=C/C=C1/C(=O)C=C[C@@H]1C/C=C\CCCC(=O)OC	4.13% (active)	2.21% (active)	93.4%	62.3%	28.7%	30.2%	70.1%	-6.19% (active)	-70% (active)	36.7%
Cn1c(=O)c2c(nc(NC3=NS(=O)(=O)c4ccccc43)n2Cc2ccccc2)n(C)c1=O	98.4%	111%	93.1%	96.1%	104%	95.4%	99.4%	91.5%	95.6%	107%
